MEX-5 binding – C. elegans MEX-5 TCR-2 RNA binding activity; actives 0.38% (n = 300,000); AID 1832; activity score (negative = inhibition of binding), % at 10 µM; Q9XUB2; MEX-5/FITC-TCR2 RNA binding, fluorescence polarization; active compounds read low;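 active = inhibition past about -25% in most replicates, and total fluorescence under double the plate's negative control median, limit read from the data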
BCLXL inh – inhibitors of human Bcl-xL; Q07817; GST-Bcl-xL / FITC-Bim BH3 peptide fluorescence polarization; inhibition, % at 10.9 µM; actives 0.7% (n = 320,000); AID 2129;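 active = inhibition above the mean of all tested compounds plus 3 SD, cutoff set per campaign, cut at about 30% in these data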;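 also: inhibitors lower millipolarization by displacing the labeled peptide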
E coli Lon inh – E. coli protease La inhibition | actives 0.42% (n = 360,000) | P0A9M0 | inhibition, % at 7.94 µM | purified E. coli Lon protease, fluorescence polarization; in the data active = inhibition above about 13%, passing the limit was not always enough
EBV gp42 inh – EBV gp42 inhibition; AID 1085; inhibition, % (tested at 21.74 µM); Fluorescence polarization binding assay, mP read-out; actives 0.42% (n = 220,000); Q1HVG2; in the data active = inhibition above about 50%
GLD-1 TGE inh – GLD-1-TGE RNA interaction inhibition (C. elegans). Q17339. purified GLD-1 + fluorescein TGE RNA, fluorescence polarization. inhibition, % at 5.96 µM. actives 0.44% (n = 320,000);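 active = percent inhibition above a per-plate cutoff, the plate mean of test compounds plus 3 SD, cut at about 30% in these data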
Numbers stand for hits; - = inactive; . = no result given. This is a sample that favours compounds with a hit; in the whole collection about 1.3% have one here.

SMILES	MEX-5 binding	BCLXL inh	E coli Lon inh	EBV gp42 inh	GLD-1 TGE inh
CCOC(=O)c1c(/N=C/c2c(O)n(-c3ccccc3F)c(=S)[nH]c2=O)sc2c1CCCC2	-	-	-	130	-
CCOC(=O)[C@]12Cc3c(cc(OC)c(OC)c3OC)[C@H]1N(C1CCCCC1)C(=O)c1ccccc12	.	.	-	.	.
CCc1ccc(N2C(=O)NC(=O)/C(=C\c3cccn3CCOc3ccc(C(C)C)cc3)C2=O)cc1	-36	-	-	-	-
COc1cc(O)c(C(=O)O)c(-c2cc(O)c(O)cc2C)c1	-62	-	-	-	-
COc1ccc(OC)c(-n2c(O)c(/C=C3\C=Nc4ccccc43)c(=O)[nH]c2=O)c1	-	-	-	.	-
O=C1NC(=S)N(c2ccc(F)cc2)C(=O)/C1=C/c1ccco1	-94	79	.	.	-
Cc1ccc(CN2Cc3ccc(Br)cc3-n3nncc3C2)cc1	.	.	-	.	.
Cc1cccc(N2C(=O)NC(=O)/C(=C/c3ccc([N+](=O)[O-])o3)C2=O)c1	.	33	.	-	-
CCOc1ccc(NC(=O)c2c(O)[nH]c(=O)[nH]c2=O)cc1	-	-	-	.	-
CC[C@@H](CO)NC(=O)[C@@H]1C=C2c3cccc4[nH]cc(c34)C[C@H]2N(C)C1	.	.	-	.	.
Cc1ccccc1-n1c(O)c(/C=N/NC(=O)c2ccccc2O)c(=O)[nH]c1=S	-29	-	-	-	-
CCOC(=O)c1c(NS(=O)(=O)c2ccccc2)n(CCCOC)c2nc3ccccc3nc12	-26	-	-	-	-
CS(=O)(=O)c1ccc(C2=C(CNC(=O)c3nccs3)[C@H]3CC[C@@H](C2)N3Cc2ccccc2)cc1	.	.	-	.	.
CCN1C(=O)/C(=C\c2ccc([N+](=O)[O-])s2)C(=O)NC1=S	.	.	.	-	.
CN1C(=O)/C(=C/C=C/c2ccco2)C(=O)NC1=S	-80	-	-	-	-
COC(=O)C1C=C2c3cccc4[nH]cc(c34)CC2N(C)C1 (stereo unspecified)	.	.	.	114	.
COc1ccc(-c2ccc3c(c2)CN(C(=O)C(C)(C)C)Cc2cnnn2-3)cc1	.	.	-	.	.
O=C(N/N=C/c1c(O)n(C2CC2)c(=S)[nH]c1=O)c1ccccc1O	-60	-	-	-	-
C#CC1(O)CCC2C3CCC4=C/C(=N/OCC(=O)NCC(=O)NC(C(=O)O)C(C)C)CC[C@]4(C)C3CC[C@@]21C (stereo partly specified)	-	.	-	.	.
Cn1cc(/C=C2\C(=O)NC(=O)N(c3ccccc3)C2=O)c2ccccc21	-82	151	-	.	-
O=C1NC(=O)C(=Cc2cn(CCOc3ccc4c(c3)OCO4)c3ccccc23)C(=O)N1	-55	-	-	-	-
O=C1NC(=O)N(c2ccccc2)C(=O)/C1=C/C=C/c1ccco1	-	-	-	-	-
Cc1ccccc1OP(=O)(Oc1ccccc1C)N1CCOCC1	.	.	-	.	.
NC(Cc1ccc(F)cc1)c1csc(Nc2ncccn2)n1 (stereo unspecified)	.	.	-	.	.
Oc1ccc(C[C@H]2NCCc3cc(O)c(O)cc32)cc1O	-81	.	-	.	.
SMILES	MEX-5 binding	BCLXL inh	E coli Lon inh	EBV gp42 inh	GLD-1 TGE inh
CCCN1CCc2cccc3c2[C@H]1Cc1ccc(O)c(O)c1-3	-84	32	-	.	-
O=C1/C(=C/c2cc3c(cc2Cl)OCO3)N2CCC1CC2	-	-	.	-	54
CCOc1ccc(-n2c(O)c(/C=C3\C=Nc4ccccc43)c(=O)[nH]c2=O)cc1	-	78	-	.	-
COc1ccc2c(c1O)-c1c(OC)c(OC)cc3c1[C@H](C2)N(C)CC3	.	-	-	.	-
COC(=O)C1(F)C(=O)NC(=O)NC1O (stereo unspecified)	.	.	-	.	.
COc1ccc(N2C(=O)/C(=C/c3ccc(C)o3)C(=O)NC2=S)cc1	-	.	-	.	.
COc1ccc(CCn2c(O)c(C=Nc3ccc(F)cc3)c(=O)[nH]c2=O)cc1OC	-	-	-	-	-
COc1ccc(/C=C2/C(=O)NC(=O)N(Cc3ccco3)C2=O)cc1	-81	-	.	-	-
Cn1cccc1/C=C1\C(=O)NC(=O)N(Cc2ccco2)C1=O	-	.	-	-	.
COC1CC2C=C(C)C=CC=CC(=O)NC(c3ccccc3)CC=CCCC(O)CC(=O)C2=C1O (stereo unspecified)	.	.	-	.	.
CCOC(=O)c1c(/N=C/c2c(O)n(-c3ccc(F)cc3)c(=S)[nH]c2=O)sc2c1CCCC2	-	-	-	56	-
O=C(N/N=C/c1c(O)n(-c2ccccc2)c(=S)[nH]c1=O)c1ccccc1	-	-	-	-	-
CCOC(=O)c1ccc(N=Cc2c(O)n(-c3ccccc3F)c(=S)[nH]c2=O)cc1	-	-	-	-	-
Cc1cccc(C)c1-n1nnnc1C(CCc1ccccc1)N1CCC2(CC1)C(=O)NCN2c1ccccc1 (stereo unspecified)	.	.	-	.	.
O=c1[nH]c(=O)n(CCC2=CCCCC2)c(O)c1C=NCCCn1ccnc1	-	-	-	-	-
CCN(CC)c1ccc(N=Cc2c(O)n(CCc3ccc(OC)c(OC)c3)c(=O)[nH]c2=O)cc1	-	-	-	83	-
O=c1[nH]c(=O)n(CCc2ccc(F)cc2)c(O)c1C=NCCCn1ccnc1	-40	-	-	-	-
COc1ccc(OC)c(N2C(=O)NC(=O)/C(=C/c3ccc([N+](=O)[O-])s3)C2=O)c1	-42	-	-	-	-
CCOC(=O)c1ccc(NC(=O)c2c(O)[nH]c(=O)[nH]c2=O)cc1	-	-	-	77	-
CCOC(=O)c1ccc(N=Cc2c(O)n(-c3ccc(OC)cc3)c(=S)[nH]c2=O)cc1	-	-	-	-	-
O=C(/C=C/c1ccccc1)N1Cc2ccccc2-n2nncc2C1	.	.	-	.	.
Cc1ccc(N2C(=O)NC(=O)/C(=C\c3cc(C)n(-c4ccc(C(=O)O)cc4)c3C)C2=O)cc1	-35	-	-	.	-
COc1cccc(C(c2nnnn2C2CCCCC2)N2CCC3(CC2)C(=O)NCN3c2ccccc2)c1OC (stereo unspecified)	.	.	-	.	.
COc1ccc(OC)c(N2C(=O)/C(=C/c3ccco3)C(=O)NC2=S)c1	-	80	.	.	-
C#C[C@]1(O)CC[C@H]2[C@@H]3CCC4=Cc5nc6nc7ccccc7n6cc5C[C@]4(C)[C@H]3CC[C@@]21C	.	51	-	.	-
SMILES	MEX-5 binding	BCLXL inh	E coli Lon inh	EBV gp42 inh	GLD-1 TGE inh
Cc1cccc(C)c1-n1nnnc1C(c1cccc2ccccc12)N1CCC2(CC1)C(=O)NCN2c1ccccc1 (stereo unspecified)	.	.	-	.	.
O=C(OCc1ccccc1)N1CCC2CC1c1cc(N3Cc4ccccc4-n4nncc4C3)ccc12 (stereo unspecified)	.	.	-	.	.
CC(C)(C)n1nnnc1C(CCc1ccccc1)N1CCC2(CC1)C(=O)NCN2c1ccccc1 (stereo unspecified)	.	.	-	.	.
CC(C)C[C@H]1C(=O)N2CCC[C@H]2[C@]2(O)O[C@](NC(=O)[C@@H]3C=C4c5cccc6[nH]cc(c56)C[C@H]4N(C)C3)(C(C)C)C(=O)N12	.	149	-	.	118
CCOC(=O)[C@]12Cc3cc(Cl)ccc3[C@H]1N(C1CCCCC1)C(=O)c1cc(OC)ccc12	.	.	-	.	.
COc1ccccc1-n1c(O)c(/C=C2\C=Nc3ccccc32)c(=O)[nH]c1=O	-35	-	-	.	-

Source: PubChem BioAssay
